This note sets out measurements from PubChem BioAssay (NCI).

Some test systems named below: T-47D breast; BT-549 breast; MDA-MB-435 melanoma; SW-620 colon; MCF7 breast; HCT-116 colon; KM12 colon.
Experiment in all cases: NCI-60 one-dose screen, 48 h (100 = growth as untreated, 0 = no growth, -100 = all killed)
Holding throughout (settings): 10 µM unless noted

The panel holds about 83,000 compounds, 20% with a hit somewhere; the sample as a whole holds those more often.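 Activity criterion: percent growth below 10, measured after cells in 96-well plates were exposed to a single compound concentration for 48 hours.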 Values without a mark were called inactive. Activity calls are given as the source filed them.

In the case of `CNC(=O)c1ccccc1Nc1nc(Nc2ccc3c(c2OC)CCC[C@H](N2CCN(CCO)CC2)C3)ncc1Cl`, the growth in the test on T-47D breast was -23.1% (active); in the test on BT-549 breast, 29.7%; with MDA-MB-435 melanoma, -27.6% (active); with SW-620 colon, -19.9% (active); in the test with MCF7 breast it was 6.63% (active); with HCT-116 colon it was -62.6% (active). The growth in the test on KM12 colon was -27.3% (active).
Turning to `CC(C)c1cc(CNc2nc(Nc3cc(C4CC4)[nH]n3)cc(N3CCN(C)CC3)n2)on1`, the growth with T-47D breast is 6.24% (active); in the test on BT-549 breast it was -21.9% (active); with MDA-MB-435 melanoma, -10.9% (active); in the test with SW-620 colon it was 7.6% (active); with MCF7 breast, 11.5%; with HCT-116 colon it was 3.46% (active). Further, the growth in the test on KM12 colon is 4.41% (active).
Turning to `CNC(=O)c1c(C)oc2cc(Oc3ncnc4cc(OC)c(OC)cc34)ccc12`, the growth with T-47D breast was 94%; with BT-549 breast it was 73.6%; with MDA-MB-435 melanoma it was 114%; in the test on SW-620 colon, 104%; in the test with MCF7 breast, 97.6%; in the test on HCT-116 colon, 93.7%. Also, the growth in the test with KM12 colon is 102%.
As to `ClCc1ccc(-c2ccc(Cn3cnc4nc(Cl)nc(Cl)c43)cc2)cc1`, the growth in the test on T-47D breast was -10.5% (active); in the test with BT-549 breast it was -44.8% (active); in the test with MDA-MB-435 melanoma, -19.5% (active); with SW-620 colon it was -46.8% (active); in the test with MCF7 breast it was -42.4% (active); in the test with HCT-116 colon it was -72.4% (active). Also, in the test on KM12 colon, the growth is -63% (active).
As to `COc1cc(N2CCC(N(C)C)CC2)ccc1Nc1ncc(Cl)c(Nc2ccccc2P(C)(C)=O)n1`, the growth is 56.2% in the test on T-47D breast; -14.1% (active) in the test on BT-549 breast; 23.5% in the test on MDA-MB-435 melanoma; -1.28% (active) in the test with SW-620 colon; 33.1% in the test on MCF7 breast; -19.6% (active) in the test on HCT-116 colon. In addition, in the test on KM12 colon, the growth is -1.59% (active).
For the compound `C[C@H](NC(=O)c1c(N)nn2cccnc12)c1cc2cccc(C#Cc3cnn(C)c3)c2c(=O)n1-c1ccccc1`, the growth in the test with T-47D breast is -22.3% (active); in the test on BT-549 breast it was 2.12% (active); in the test with MDA-MB-435 melanoma it was 30.9%; in the test with SW-620 colon, 13.4%; in the test with MCF7 breast it was 5.42% (active); in the test on HCT-116 colon, 1.33% (active). Further, the growth with KM12 colon is -14% (active).
Take `COc1ccc(-c2cc3c(oc2=O)-c2ccccc2OC3OC(C)=O)cc1` (configuration not stated): the growth was 68.5% in the test with T-47D breast; 102% with BT-549 breast; 110% with MDA-MB-435 melanoma; 98.7% in the test with SW-620 colon; 89.6% in the test on MCF7 breast; 74% in the test on HCT-116 colon. The growth in the test with KM12 colon was 111%.
Consider `COc1cc(C2CC(c3ccc(Cl)cc3)=NN2c2ccc(Cl)cc2)cc(OC)c1OC` (configuration not stated), for which the growth in the test on T-47D breast was 86.1%; in the test on BT-549 breast, 95.6%; with MDA-MB-435 melanoma it was 93.3%; in the test with SW-620 colon, 96.6%; with MCF7 breast, 89.5%; in the test on HCT-116 colon, 93.6%. For the same compound, the growth with KM12 colon was 96.5%.
For `Cc1nc(-c2cn3c(n2)-c2ccc(-c4cnn(C(C)(C)C(N)=O)c4)cc2OCC3)n(C(C)C)n1`, the growth in the test on T-47D breast was -9.88% (active); with BT-549 breast, 14.9%; with MDA-MB-435 melanoma, 27.8%; with SW-620 colon, 44%; with MCF7 breast it was 13.7%; in the test with HCT-116 colon it was 20.4%. For the same compound, the growth with KM12 colon is 16.2%.
As to `C=CC(=O)Nc1cc2c(Nc3ccc(F)c(Cl)c3)ncnc2cc1OCCCN1CCOCC1`, the growth was -0.739% (active) in the test with T-47D breast; -10.8% (active) in the test with BT-549 breast; 23.6% in the test on MDA-MB-435 melanoma; -53.5% (active) in the test with SW-620 colon; 13.7% with MCF7 breast; -70.8% (active) in the test on HCT-116 colon. The growth in the test on KM12 colon is 19.1%.
On to `CCCC(=O)OCC1OC(n2cnc3c(=S)nc(N)[nH]c32)C(OC(=O)CCC)C1OC(=O)CCC` (configuration not stated), for which the growth in the test on T-47D breast was 33.4%; in the test with BT-549 breast, 34.2%; in the test on MDA-MB-435 melanoma, 36.3%; with SW-620 colon it was 52%; with MCF7 breast, 17.8%; with HCT-116 colon, 24.7%. For the same compound, in the test on KM12 colon, the growth is 41%.
On to `COc1cc2c(cc1OCCCCCCN1CCN(c3ncnc4ccccc34)CC1)N=CC1CCCN1C2=O` (configuration not stated), for which the growth is 6.98% (active) in the test with T-47D breast; -40.8% (active) in the test on BT-549 breast; -77.1% (active) with MDA-MB-435 melanoma; -19.1% (active) in the test with SW-620 colon; 11.2% in the test on MCF7 breast; 3.4% (active) with HCT-116 colon. In the test on KM12 colon, the growth is -27.9% (active).
With `CC(=O)OC1Oc2ccccc2-c2oc(=O)c(-c3cc4ccc(N(C)C)cc4oc3=O)cc21` (configuration not stated), the growth in the test on T-47D breast was -4.17% (active); in the test on BT-549 breast, 15.9%; in the test with MDA-MB-435 melanoma, 44.5%; in the test with SW-620 colon, 61.7%; in the test on MCF7 breast, 68.5%; with HCT-116 colon, 20.7%. Also, the growth in the test with KM12 colon was 71.8%.
As for `CCCS(=O)(=O)Nc1ccc(F)c(C(=O)c2c[nH]c3ncc(-c4ccc(Cl)cc4)cc23)c1F`, the growth in the test with T-47D breast was 8.42% (active); with BT-549 breast, 41.1%; with MDA-MB-435 melanoma, 13.4%; with SW-620 colon, 78.5%; with MCF7 breast, 44.6%; in the test with HCT-116 colon, 27.3%. Also, the growth in the test on KM12 colon was 32%.
For `CC#CC(=O)N1CCC[C@H]1c1nc(-c2ccc(C(=O)Nc3ccccn3)cc2)c2c(N)nccn12`, the growth with T-47D breast is 58.1%; in the test with BT-549 breast it was 84.5%; in the test on MDA-MB-435 melanoma it was 91.5%; with SW-620 colon, 112%; in the test with MCF7 breast, 77.5%; in the test with HCT-116 colon it was 83.7%. Moreover, the growth in the test on KM12 colon was 91.8%.
Turning to `CS(=O)(=O)N1CCc2c(-c3cnc(N)nc3)nc(N3CCOCC3)nc21`, the growth in the test with T-47D breast was -37.2% (active); in the test with BT-549 breast, -7.63% (active); in the test with MDA-MB-435 melanoma, 2.21% (active); in the test on SW-620 colon it was 24.3%; in the test with MCF7 breast it was 6.89% (active); with HCT-116 colon it was 20.4%. Further, the growth with KM12 colon is 8.03% (active).
